What all share (design): scale not given: direction of the effect not stated beside the values
Assay [1] deals with Protein translocase subunit SecA (Escherichia coli (strain K12)) (UniProt P10408). The assay can be described thus: Assay to Identify E. coli SecA ATPase Inhibitors. The assay is classed as functional. As to conditions: 30 µM.
The target in assay [2] is T1, Ubiquitin-activating enzyme e1, putative (Leishmania donovani (strain BPK282A1)) (UniProt E9BSI1).
T1 sequence (whole entry): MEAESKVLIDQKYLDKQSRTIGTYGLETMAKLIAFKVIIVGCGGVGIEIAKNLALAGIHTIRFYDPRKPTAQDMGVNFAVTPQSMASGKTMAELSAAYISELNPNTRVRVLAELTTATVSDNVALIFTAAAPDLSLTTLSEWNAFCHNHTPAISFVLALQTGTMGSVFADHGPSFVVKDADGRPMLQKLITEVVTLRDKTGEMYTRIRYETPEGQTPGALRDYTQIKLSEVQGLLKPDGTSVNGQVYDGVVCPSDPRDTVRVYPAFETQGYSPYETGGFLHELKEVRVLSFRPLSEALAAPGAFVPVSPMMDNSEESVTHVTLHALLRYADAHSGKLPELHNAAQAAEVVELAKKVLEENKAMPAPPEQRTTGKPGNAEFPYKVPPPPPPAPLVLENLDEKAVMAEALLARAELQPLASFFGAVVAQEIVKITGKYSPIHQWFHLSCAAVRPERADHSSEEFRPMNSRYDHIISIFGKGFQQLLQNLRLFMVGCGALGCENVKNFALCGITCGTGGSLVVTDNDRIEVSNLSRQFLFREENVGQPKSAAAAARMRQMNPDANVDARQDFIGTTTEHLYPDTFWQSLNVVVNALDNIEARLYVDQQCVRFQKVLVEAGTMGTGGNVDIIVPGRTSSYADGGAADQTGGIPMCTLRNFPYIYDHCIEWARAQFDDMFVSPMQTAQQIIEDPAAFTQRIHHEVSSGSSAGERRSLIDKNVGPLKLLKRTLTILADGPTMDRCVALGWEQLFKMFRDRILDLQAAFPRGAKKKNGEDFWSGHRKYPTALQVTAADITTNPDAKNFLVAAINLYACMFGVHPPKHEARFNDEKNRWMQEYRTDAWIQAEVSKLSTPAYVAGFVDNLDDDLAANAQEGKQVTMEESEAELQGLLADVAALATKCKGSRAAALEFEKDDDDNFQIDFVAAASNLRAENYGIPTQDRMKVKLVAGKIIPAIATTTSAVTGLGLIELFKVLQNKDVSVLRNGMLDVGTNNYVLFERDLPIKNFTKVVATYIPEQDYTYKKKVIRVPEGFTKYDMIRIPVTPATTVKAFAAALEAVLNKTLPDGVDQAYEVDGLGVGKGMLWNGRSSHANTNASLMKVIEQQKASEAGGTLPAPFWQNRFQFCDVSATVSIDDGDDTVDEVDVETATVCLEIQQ
The assay can be described thus: Leishmania donovani Ubiquitin Activating Enzyme (LdE1). The class given is functional. Particulars: 30 µM.

Assay [3] addresses AMP-activated protein kinase, AMPK (Homo sapiens) (UniProt P54646+O43741+P54619+Q9UGJ0+Q9Y478+Q13131+Q9UGI9). Description: AMP-dependent Kinase enzyme assay. An in vitro enzyme assay that detects ADP turnover that is directly proportional to AMPK activity. This uses naive AMPK that is activated during the assay with MK-8722. The assay is classed as functional. Particulars: 30 µM.

In assay [4] the target is Sialic acid-binding Ig-like lectin 9 (Homo sapiens) (UniProt Q9Y336). The assay can be described thus: Hs-Siglec9 ALPHAscreen SOP 20170721. As to conditions: 10 µM. In general terms: Bead proximity is the source of the signal in Alpha formats.
Sialic acid-binding Ig-like lectin 9 (Homo sapiens), sequence (Q9Y336 whole entry): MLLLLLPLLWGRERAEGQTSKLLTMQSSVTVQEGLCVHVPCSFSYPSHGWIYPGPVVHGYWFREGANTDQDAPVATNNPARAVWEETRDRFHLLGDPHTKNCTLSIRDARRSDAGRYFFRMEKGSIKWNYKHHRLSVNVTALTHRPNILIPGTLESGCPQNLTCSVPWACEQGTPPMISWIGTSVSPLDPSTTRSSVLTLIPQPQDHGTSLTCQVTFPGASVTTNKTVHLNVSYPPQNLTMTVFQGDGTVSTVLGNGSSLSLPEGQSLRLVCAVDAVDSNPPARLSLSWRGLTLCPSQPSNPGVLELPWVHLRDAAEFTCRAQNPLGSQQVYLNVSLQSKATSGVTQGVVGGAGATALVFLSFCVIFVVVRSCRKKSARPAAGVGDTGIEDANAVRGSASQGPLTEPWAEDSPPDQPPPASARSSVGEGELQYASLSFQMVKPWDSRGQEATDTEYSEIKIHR
Assay [5] relates to Trypanosoma cruzi. The assay can be described thus: Trypanosoma cruzi phosphomannomutase and mannose-1-phosphate guanylyltransferase assay. The class given is functional. Particulars: 10 µM.
Assay [6] addresses T2, Arginase-2, mitochondrial (Homo sapiens) (UniProt P78540).
T2 sequence (whole entry): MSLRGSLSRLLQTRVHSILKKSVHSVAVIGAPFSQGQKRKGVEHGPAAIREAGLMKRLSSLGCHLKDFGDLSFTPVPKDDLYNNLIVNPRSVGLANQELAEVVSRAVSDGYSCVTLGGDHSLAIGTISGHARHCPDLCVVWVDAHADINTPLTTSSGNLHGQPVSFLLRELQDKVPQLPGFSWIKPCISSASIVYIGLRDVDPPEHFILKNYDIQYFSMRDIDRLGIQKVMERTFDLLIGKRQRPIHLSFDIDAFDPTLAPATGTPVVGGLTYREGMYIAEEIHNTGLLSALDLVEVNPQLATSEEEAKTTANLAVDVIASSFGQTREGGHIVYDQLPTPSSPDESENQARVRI
Description: in vitro enzyme assay to detect the production of urea directly proportional to the activity of Arginase II. Note: in the data most compounds retested in dose-response had high values. The class given is functional. As to conditions: 33.3 µM.

For assay [7], the target named is T3, Proteasome subunit beta (Trypanosoma cruzi) (UniProt O96673).
T3 sequence (whole entry): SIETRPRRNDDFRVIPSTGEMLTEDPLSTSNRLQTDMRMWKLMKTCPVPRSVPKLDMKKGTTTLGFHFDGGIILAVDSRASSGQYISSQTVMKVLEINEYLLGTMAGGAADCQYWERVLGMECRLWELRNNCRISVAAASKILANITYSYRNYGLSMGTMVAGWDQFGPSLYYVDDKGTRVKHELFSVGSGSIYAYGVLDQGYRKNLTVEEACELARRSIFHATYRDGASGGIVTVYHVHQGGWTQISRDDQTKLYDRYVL
Description: Trypanosoma cruzi proteasome chymotrypsin-like activity (TcProtChymo) assay. Note: in the data most compounds retested in dose-response had high values. The assay is classed as functional. As to conditions: 9.37 µM.

Assay [8] is filed under the species Homo sapiens. The assay can be described thus: To identify inhibition of the IFN signalling (Jak-Stat) pathway via expression of an eGFP reporter gene under the control of an IFN-stimulated response element (ISRE) containing MxA promoter. The class given is functional. Particulars: 30 µM.
Assay [9] has as its target T4, Tyrosyl-tRNA synthetase, putative (Trypanosoma cruzi (strain CL Brener)) (UniProt Q4DSP6).
T4 sequence (whole entry): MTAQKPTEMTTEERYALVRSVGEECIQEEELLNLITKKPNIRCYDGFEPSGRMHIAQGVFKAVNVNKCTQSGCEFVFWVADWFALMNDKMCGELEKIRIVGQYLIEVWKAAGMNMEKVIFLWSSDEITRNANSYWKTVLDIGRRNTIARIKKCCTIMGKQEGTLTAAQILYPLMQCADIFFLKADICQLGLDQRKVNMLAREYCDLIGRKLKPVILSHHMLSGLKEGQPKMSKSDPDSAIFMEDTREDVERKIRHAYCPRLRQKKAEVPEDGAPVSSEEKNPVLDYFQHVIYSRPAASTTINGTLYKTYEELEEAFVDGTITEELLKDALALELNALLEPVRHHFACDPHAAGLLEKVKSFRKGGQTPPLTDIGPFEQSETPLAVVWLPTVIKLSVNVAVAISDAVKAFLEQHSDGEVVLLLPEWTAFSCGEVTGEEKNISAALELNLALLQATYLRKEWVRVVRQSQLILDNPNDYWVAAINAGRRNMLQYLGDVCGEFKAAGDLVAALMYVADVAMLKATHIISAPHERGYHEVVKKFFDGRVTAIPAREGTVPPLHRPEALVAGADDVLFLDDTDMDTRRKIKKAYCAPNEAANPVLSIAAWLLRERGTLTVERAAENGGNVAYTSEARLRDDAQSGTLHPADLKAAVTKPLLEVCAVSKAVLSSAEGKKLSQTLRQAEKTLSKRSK
The assay can be described thus: Trypanosoma cruzi tyrosyl tRNA synthetase (TcYRS) _High Tyrosine SOP. Note: in the data most compounds retested in dose-response had high values. The class given is functional. As to conditions: 30 µM.

The target of assay [10] is T4, Tyrosyl-tRNA synthetase, putative (Trypanosoma cruzi (strain CL Brener)). The assay can be described thus: Trypanosoma cruzi tyrosyl tRNA synthetase (TcYRS) SOP. The assay is classed as functional. Particulars: 30 µM.
The target of assay [11] is Chromo domain-containing protein 1 (Saccharomyces cerevisiae (strain ATCC 204508 / S288c) (Baker's yeast)) (UniProt P32657). Description: ScCHD-1 Enzyme Inhibition Assay. Note: in the data most compounds retested in dose-response had high values. The class given is functional. Particulars: 30 µM.
Chromo domain-containing protein 1 (Saccharomyces cerevisiae (strain ATCC 204508 / S288c) (Baker's yeast)), sequence (P32657 whole entry, the tested form may be a part): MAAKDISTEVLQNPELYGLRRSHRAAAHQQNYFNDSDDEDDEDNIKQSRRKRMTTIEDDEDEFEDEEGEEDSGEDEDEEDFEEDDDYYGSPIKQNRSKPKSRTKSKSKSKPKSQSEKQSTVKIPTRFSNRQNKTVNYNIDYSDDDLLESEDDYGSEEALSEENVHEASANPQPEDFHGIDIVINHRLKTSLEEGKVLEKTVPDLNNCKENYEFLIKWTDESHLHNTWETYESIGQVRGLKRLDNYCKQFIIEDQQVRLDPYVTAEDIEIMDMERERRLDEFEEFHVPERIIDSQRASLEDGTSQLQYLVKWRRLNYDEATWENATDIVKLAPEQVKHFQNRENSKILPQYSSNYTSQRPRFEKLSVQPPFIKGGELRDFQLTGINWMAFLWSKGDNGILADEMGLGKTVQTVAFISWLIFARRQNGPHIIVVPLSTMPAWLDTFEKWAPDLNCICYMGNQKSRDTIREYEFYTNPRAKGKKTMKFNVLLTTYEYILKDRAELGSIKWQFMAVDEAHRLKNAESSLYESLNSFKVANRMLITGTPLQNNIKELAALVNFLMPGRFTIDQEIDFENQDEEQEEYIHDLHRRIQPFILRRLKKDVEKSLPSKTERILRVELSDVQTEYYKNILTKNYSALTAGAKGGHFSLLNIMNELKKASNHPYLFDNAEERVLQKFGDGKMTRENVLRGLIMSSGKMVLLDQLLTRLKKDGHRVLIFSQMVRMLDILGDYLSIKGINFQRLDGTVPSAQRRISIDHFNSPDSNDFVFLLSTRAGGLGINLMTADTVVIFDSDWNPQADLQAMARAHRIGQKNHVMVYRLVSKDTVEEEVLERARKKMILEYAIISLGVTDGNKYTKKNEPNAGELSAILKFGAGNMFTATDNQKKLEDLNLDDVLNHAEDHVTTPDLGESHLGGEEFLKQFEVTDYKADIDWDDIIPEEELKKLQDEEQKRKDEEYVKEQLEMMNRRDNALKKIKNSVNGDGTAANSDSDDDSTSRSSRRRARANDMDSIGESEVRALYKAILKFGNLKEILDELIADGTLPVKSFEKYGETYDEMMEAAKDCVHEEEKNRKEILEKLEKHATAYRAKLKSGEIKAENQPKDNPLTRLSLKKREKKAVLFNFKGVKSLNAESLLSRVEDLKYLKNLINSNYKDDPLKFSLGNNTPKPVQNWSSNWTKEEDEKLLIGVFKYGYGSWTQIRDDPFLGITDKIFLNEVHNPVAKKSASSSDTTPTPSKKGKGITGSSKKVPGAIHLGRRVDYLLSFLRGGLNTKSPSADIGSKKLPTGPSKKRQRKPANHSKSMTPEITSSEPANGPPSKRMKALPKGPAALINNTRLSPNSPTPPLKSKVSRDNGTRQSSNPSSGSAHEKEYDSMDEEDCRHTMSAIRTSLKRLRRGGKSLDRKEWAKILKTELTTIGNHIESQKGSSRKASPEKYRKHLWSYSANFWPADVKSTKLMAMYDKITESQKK

For some of these results: Results with a measured potency or affinity are listed apart.

The values that follow come from ChEMBL document CHEMBL3988442, “University of Dundee, Small-Polar-MMV Screening Library” (2021).

Protein translocase subunit SecA (Escherichia coli (strain K12)), sequence (P10408 whole entry): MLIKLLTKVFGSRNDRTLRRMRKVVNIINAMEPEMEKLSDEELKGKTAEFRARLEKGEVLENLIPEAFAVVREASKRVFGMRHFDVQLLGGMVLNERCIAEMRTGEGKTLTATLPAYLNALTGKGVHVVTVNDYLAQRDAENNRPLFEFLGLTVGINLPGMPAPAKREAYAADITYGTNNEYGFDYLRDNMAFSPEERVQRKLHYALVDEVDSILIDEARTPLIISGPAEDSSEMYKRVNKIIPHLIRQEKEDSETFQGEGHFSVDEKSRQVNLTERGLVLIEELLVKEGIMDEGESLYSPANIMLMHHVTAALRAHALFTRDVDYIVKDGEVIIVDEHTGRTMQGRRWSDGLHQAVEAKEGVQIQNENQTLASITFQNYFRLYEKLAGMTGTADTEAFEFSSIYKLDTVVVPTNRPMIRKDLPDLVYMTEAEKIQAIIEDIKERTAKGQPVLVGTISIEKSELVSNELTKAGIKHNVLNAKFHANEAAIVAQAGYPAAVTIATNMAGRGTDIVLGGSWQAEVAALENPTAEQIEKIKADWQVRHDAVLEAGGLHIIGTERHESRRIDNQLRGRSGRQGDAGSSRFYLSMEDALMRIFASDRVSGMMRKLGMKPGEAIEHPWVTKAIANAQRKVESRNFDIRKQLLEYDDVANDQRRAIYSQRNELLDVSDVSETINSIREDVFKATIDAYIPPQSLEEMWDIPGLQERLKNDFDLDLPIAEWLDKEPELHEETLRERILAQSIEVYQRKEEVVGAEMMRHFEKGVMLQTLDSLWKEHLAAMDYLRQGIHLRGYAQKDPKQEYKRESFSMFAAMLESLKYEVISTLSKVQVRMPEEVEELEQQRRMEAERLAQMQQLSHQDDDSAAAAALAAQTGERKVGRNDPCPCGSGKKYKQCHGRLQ

With `COc1ccc(CCC(=O)N2CCCC2Cn2cc(C)cn2)cc1F` (stereo unspecified), the Percent Effect is -2.77% in assay [1]; 0% in assay [2]; 9.15% in assay [3]; 2.46% in assay [4]; 1.27% in assay [5]; 4% in assay [6]. Moreover, the Percent Effect in assay [7] was -2.67%; in assay [8], -9.57%; in assay [9], 1.91%; in assay [10], 2.35%; in [11], -12.9%.

As to `CCc1nc(CCNC(=O)C2CCOC2)sc1C` (stereo unspecified), the Percent Effect in assay [1] is -4.95%; in [2], 8.11%; in assay [3] it was -4.04%; in assay [4], 10.6%; in assay [5], 1.76%; in [6], 3.75%. Besides, the Percent Effect in [7] is 5.5%; in assay [8], 9.42%; in assay [9], 6.93%; in assay [10], 8.54%; in [11], -0.947%.

Turning to `O=C(c1cc(COc2ccc3c(c2)OCO3)[nH]n1)N1CCOCC1`, the Percent Effect in assay [1] was -8.28%; in [2], -2.74%; in assay [3], 9.08%; in [4], -1.9%; in assay [5], -4.37%; in assay [6], 0.798%. Also, the Percent Effect in [7] was 7.45%; in assay [8], 6.61%; in [9] it was -3.12%; in assay [10], -3.7%; in [11], -5.41%.

As for `Cc1ccc2c(c1)CN(C(=O)c1ccccc1F)C(CN(C)C)CO2` (stereo unspecified), the Percent Effect in assay [1] was -0.708%; in [2], 12.2%; in [3] it was 14.3%; in assay [4], -7.4%; in assay [5] it was -5.73%; in [6], -4.41%. Moreover, the Percent Effect in assay [7] was 11.7%; in assay [8] it was 0.0165%; in assay [9], 1.07%; in assay [10] it was 3.9%; in assay [11] it was -10%.

For the compound `CNS(=O)(=O)c1ccc(C(=O)NCCc2ccccn2)cc1`, the Percent Effect was -1.2% in assay [1]; 13.2% in assay [2]; -0.141% in assay [3]; 1.24% in [4]; -0.28% in assay [5]; -5.4% in [6]. In addition, the Percent Effect is 10.2% in assay [7]; -22.9% in assay [8]; 7.39% in assay [9]; 16.1% in assay [10]; -7.59% in [11].

Turning to `c1cc(C2CCCN2Cc2nnnn2C2CC2)cs1` (stereo unspecified), the Percent Effect was -2.2% in assay [1]; 4.17% in assay [2]; -9.7% in [3]; -8.8% in [4]; -4.18% in assay [5]; 0% in assay [6]. Moreover, the Percent Effect is 21.2% in assay [7]; 0.525% in assay [8]; 6.32% in [9]; 10.3% in [10]; 2.21% in [11].

As to `O=C1COC2(CCN(Cc3ccc(F)cc3)CC2)CN1`, the Percent Effect in [1] was -4.15%; in [2] it was 2.7%; in [3] it was 2.05%; in [4], -2.96%; in [5], 6.25%; in assay [6], -0.417%. For the same compound, the Percent Effect was 10.2% in assay [7]; -6.9% in [8]; 5.94% in [9]; 15.8% in [10]; -6.08% in assay [11].

With `CCC(=O)N1CCCC(c2cc(Nc3ncccn3)nc(C)n2)C1` (stereo unspecified), the Percent Effect in assay [1] is -3.27%; in [2] it was 1.35%; in assay [3], 13.2%; in [4], -0.199%; in assay [5], -1.58%; in assay [6] it was -5.8%. Further, the Percent Effect is 10.6% in assay [7]; -1.71% in assay [8]; 6.45% in assay [9]; 11.7% in assay [10]; -6.06% in assay [11].

`CO[C@H]1CCN(Cc2cccc(C)n2)[C@@H]2CN(Cc3cccnc3)C[C@H]12`: the Percent Effect in assay [1] is -4.37%; in assay [2] it was 13.7%; in assay [3] it was -4.89%; in assay [4], 7.4%; in [5] it was 12.3%; in [6], -3.99%. In addition, the Percent Effect is 15.5% in assay [7]; 6.58% in assay [8]; 5.21% in assay [9]; 6.17% in assay [10]; -8.06% in assay [11].

In the case of `CN(C)C(=O)CCCNC(=O)C(c1cccc(F)c1)N(C)C` (stereo unspecified), the Percent Effect in [1] is 0.633%; in assay [2], 13.5%; in assay [3] it was -10.5%; in assay [4], 5.14%; in assay [5], 5.41%; in assay [6], -1.43%. Besides, the Percent Effect in [7] is 11.7%; in [8], 24.9%; in assay [9], 10.1%; in assay [10], 12.2%; in [11], -1.94%.

As to `CCN1Cc2c(C(=O)NCC3CC3)ncn2-c2ccccc2S1(=O)=O`, the Percent Effect was 3.87% in assay [1]; -5.48% in [2]; -3.01% in assay [3]; 4.85% in [4]; 3.37% in [5]; -0.399% in assay [6]. In addition, the Percent Effect is 16% in assay [7]; -1.54% in assay [8]; 0% in assay [9]; 18.5% in [10]; -2.17% in assay [11].
